{"source": "PubChem BioAssay AID1508601", "about": "(ICCB-Longwood Screening Facility, Harvard Medical School, 2020)", "key": {"[1]": {"assay": "p53 stabilisation in HPV-positive human cells, imaging, p53-positive nuclei imaging, 24 h, 48 h (AID 1508601)", "conditions": "24/48 h"}, "[2]": {"molecular_target": "Cellular tumor antigen p53 (Homo sapiens) (UniProt P04637)", "sequence (P04637 whole entry, looked up)": "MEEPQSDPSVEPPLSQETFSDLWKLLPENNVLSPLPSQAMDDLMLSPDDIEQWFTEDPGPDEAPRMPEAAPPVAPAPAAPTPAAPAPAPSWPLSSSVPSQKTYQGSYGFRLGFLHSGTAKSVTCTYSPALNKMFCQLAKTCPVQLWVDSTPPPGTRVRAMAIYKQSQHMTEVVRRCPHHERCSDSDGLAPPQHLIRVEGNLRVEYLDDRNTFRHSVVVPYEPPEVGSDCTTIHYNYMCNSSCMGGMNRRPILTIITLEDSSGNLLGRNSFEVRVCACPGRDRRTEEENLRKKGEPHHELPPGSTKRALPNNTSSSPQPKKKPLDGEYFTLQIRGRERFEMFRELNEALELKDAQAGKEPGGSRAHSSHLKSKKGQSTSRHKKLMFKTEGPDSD", "assay": "p53 stabilisation in HPV-positive human cells, imaging, p53-positive nuclei imaging, 24 h, 48 h (AID 1508601)", "conditions": "24/48 h, stronger effect = higher value"}, "[3]": {"conditions": "measured here: cell number at 24 h, concentration not given here"}, "[4]": {"conditions": "measured here: cell number at 48 h, concentration not given here"}, "[5]": {"conditions": "measured here: p53 positive nuclei at 24 h, concentration not given here"}, "[6]": {"conditions": "measured here: cell number at 24 h, Library stock concentration: 3.33 mM"}, "[7]": {"conditions": "measured here: cell number at 24 h, Library stock concentration: 10 mM"}, "[8]": {"conditions": "measured here: cell number at 48 h, Library stock concentration: 3.33 mM"}, "[9]": {"conditions": "measured here: cell number at 48 h, Library stock concentration: 10 mM"}, "[10]": {"conditions": "Library stock concentration: 3.33 mM"}, "[11]": {"conditions": "Library stock concentration: 10 mM"}, "[12]": {"conditions": "measured here: p53 positive nuclei at 24 h, Library stock concentration: 3.33 mM"}, "[13]": {"conditions": "measured here: p53 positive nuclei at 24 h, Library stock concentration: 10 mM"}}, "note": "The campaign covered roughly 5,700 compounds. About 85 (1%) were called active. No stated cut-off is given here; in the data, active means p53-positive nuclei above about 36% (passing the limit was not always enough); inactive means the rest. The sample as a whole holds a higher share of actives than the screen did."}
{"smiles": "CCCCC[C@@](C)(O)/C=C/[C@H]1[C@H](O)CC(=O)[C@@H]1C/C=C\\CCCC(=O)O", "values": [{"measurement": "nuclei count, normalised", "setting": "[1]; [3]", "value": 101, "unit": "%"}, {"measurement": "nuclei count, normalised", "setting": "[1]; [4]", "value": 105, "unit": "%"}, {"measurement": "p53-positive nuclei, normalised", "setting": "[2]; concentration not given here", "value": "-0.0639% (inactive)"}, {"measurement": "p53-positive nuclei, normalised", "setting": "[2]; [5]", "value": 0.0947, "unit": "%"}]}
{"smiles": "CC(C)N(CCCNC(=O)Nc1ccc(C(C)(C)C)cc1)CC1OC(n2cc(Br)c3c(N)ncnc32)C(O)C1O", "note": "(stereo not given)", "values": [{"measurement": "nuclei count, normalised", "setting": "[1]; measured here: cell number at 24 h, Library stock concentration: 80 uM", "value": 105, "unit": "%"}, {"measurement": "nuclei count, normalised", "setting": "[1]; measured here: cell number at 24 h, Library stock concentration: 400 uM", "value": 101, "unit": "%"}, {"measurement": "nuclei count, normalised", "setting": "[1]; measured here: cell number at 24 h, Library stock concentration: 2 mM", "value": 103, "unit": "%"}, {"measurement": "nuclei count, normalised", "setting": "[1]; [6]", "value": 115, "unit": "%"}, {"measurement": "nuclei count, normalised", "setting": "[1]; [7]", "value": 101, "unit": "%"}, {"measurement": "nuclei count, normalised", "setting": "[1]; measured here: cell number at 48 h, Library stock concentration: 80 uM", "value": 98.8, "unit": "%"}, {"measurement": "nuclei count, normalised", "setting": "[1]; measured here: cell number at 48 h, Library stock concentration: 400 uM", "value": 96.7, "unit": "%"}, {"measurement": "nuclei count, normalised", "setting": "[1]; measured here: cell number at 48 h, Library stock concentration: 2 mM", "value": 94.7, "unit": "%"}, {"measurement": "nuclei count, normalised", "setting": "[1]; [8]", "value": 110, "unit": "%"}, {"measurement": "nuclei count, normalised", "setting": "[1]; [9]", "value": 99.9, "unit": "%"}, {"measurement": "p53-positive nuclei, normalised", "setting": "[2]; Library stock concentration: 80 uM", "value": "-0.0631% (inactive)"}, {"measurement": "p53-positive nuclei, normalised", "setting": "[2]; Library stock concentration: 400 uM", "value": "0.111% (inactive)"}, {"measurement": "p53-positive nuclei, normalised", "setting": "[2]; Library stock concentration: 2 mM", "value": "0.291% (inactive)"}, {"measurement": "p53-positive nuclei, normalised", "setting": "[2]; [10]", "value": "-0.109% (inactive)"}, {"measurement": "p53-positive nuclei, normalised", "setting": "[2]; [11]", "value": "0.13% (inactive)"}, {"measurement": "p53-positive nuclei, normalised", "setting": "[2]; measured here: p53 positive nuclei at 24 h, Library stock concentration: 80 uM", "value": -0.167, "unit": "%"}, {"measurement": "p53-positive nuclei, normalised", "setting": "[2]; measured here: p53 positive nuclei at 24 h, Library stock concentration: 400 uM", "value": 0.0144, "unit": "%"}, {"measurement": "p53-positive nuclei, normalised", "setting": "[2]; measured here: p53 positive nuclei at 24 h, Library stock concentration: 2 mM", "value": -0.162, "unit": "%"}, {"measurement": "p53-positive nuclei, normalised", "setting": "[2]; [12]", "value": -0.283, "unit": "%"}, {"measurement": "p53-positive nuclei, normalised", "setting": "[2]; [13]", "value": -0.163, "unit": "%"}]}
{"smiles": "CCCC1CC(C(=O)NC(C(C)O)[C@@H]2OC(SC)C(O)C(O)C2O)N(C)C1", "note": "(stereo not given in full)", "values": [{"measurement": "nuclei count, normalised", "setting": "[1]; [6]", "value": 101, "unit": "%"}, {"measurement": "nuclei count, normalised", "setting": "[1]; [8]", "value": 102, "unit": "%"}, {"measurement": "p53-positive nuclei, normalised", "setting": "[2]; [10]", "value": "-0.245% (inactive)"}, {"measurement": "p53-positive nuclei, normalised", "setting": "[2]; [12]", "value": -0.267, "unit": "%"}]}
{"smiles": "N#CSc1cc(SC#N)c(N)nc1N", "values": [{"measurement": "nuclei count, normalised", "setting": "[1]; measured here: cell number at 24 h, Library stock concentration: 500 nM", "value": 108, "unit": "%"}, {"measurement": "nuclei count, normalised", "setting": "[1]; measured here: cell number at 24 h, Library stock concentration: 1.5 uM", "value": 116, "unit": "%"}, {"measurement": "nuclei count, normalised", "setting": "[1]; measured here: cell number at 24 h, Library stock concentration: 4.6 uM", "value": 121, "unit": "%"}, {"measurement": "nuclei count, normalised", "setting": "[1]; measured here: cell number at 24 h, Library stock concentration: 13.7 uM", "value": 119, "unit": "%"}, {"measurement": "nuclei count, normalised", "setting": "[1]; measured here: cell number at 24 h, Library stock concentration: 41 uM", "value": 107, "unit": "%"}, {"measurement": "nuclei count, normalised", "setting": "[1]; measured here: cell number at 24 h, Library stock concentration: 123 uM", "value": 114, "unit": "%"}, {"measurement": "nuclei count, normalised", "setting": "[1]; measured here: cell number at 24 h, Library stock concentration: 370 uM", "value": 114, "unit": "%"}, {"measurement": "nuclei count, normalised", "setting": "[1]; measured here: cell number at 24 h, Library stock concentration: 1.111 mM", "value": 107, "unit": "%"}, {"measurement": "nuclei count, normalised", "setting": "[1]; [6]", "value": 97.4, "unit": "%"}, {"measurement": "nuclei count, normalised", "setting": "[1]; measured here: cell number at 24 h, Library stock concentration: 3.333 mM", "value": 84.8, "unit": "%"}, {"measurement": "nuclei count, normalised", "setting": "[1]; [7]", "value": 45.2, "unit": "%"}, {"measurement": "nuclei count, normalised", "setting": "[1]; measured here: cell number at 48 h, Library stock concentration: 500 nM", "value": 108, "unit": "%"}, {"measurement": "nuclei count, normalised", "setting": "[1]; measured here: cell number at 48 h, Library stock concentration: 1.5 uM", "value": 111, "unit": "%"}, {"measurement": "nuclei count, normalised", "setting": "[1]; measured here: cell number at 48 h, Library stock concentration: 4.6 uM", "value": 118, "unit": "%"}, {"measurement": "nuclei count, normalised", "setting": "[1]; measured here: cell number at 48 h, Library stock concentration: 13.7 uM", "value": 113, "unit": "%"}, {"measurement": "nuclei count, normalised", "setting": "[1]; measured here: cell number at 48 h, Library stock concentration: 41 uM", "value": 108, "unit": "%"}, {"measurement": "nuclei count, normalised", "setting": "[1]; measured here: cell number at 48 h, Library stock concentration: 123 uM", "value": 113, "unit": "%"}, {"measurement": "nuclei count, normalised", "setting": "[1]; measured here: cell number at 48 h, Library stock concentration: 370 uM", "value": 74.3, "unit": "%"}, {"measurement": "nuclei count, normalised", "setting": "[1]; measured here: cell number at 48 h, Library stock concentration: 1.111 mM", "value": 74.4, "unit": "%"}, {"measurement": "nuclei count, normalised", "setting": "[1]; [8]", "value": 103, "unit": "%"}, {"measurement": "nuclei count, normalised", "setting": "[1]; measured here: cell number at 48 h, Library stock concentration: 3.333 mM", "value": 62.1, "unit": "%"}, {"measurement": "nuclei count, normalised", "setting": "[1]; [9]", "value": 21.8, "unit": "%"}, {"measurement": "p53-positive nuclei, normalised", "setting": "[2]; Library stock concentration: 500 nM", "value": "0.137% (inactive)"}, {"measurement": "p53-positive nuclei, normalised", "setting": "[2]; Library stock concentration: 1.5 uM", "value": "-0.0213% (inactive)"}, {"measurement": "p53-positive nuclei, normalised", "setting": "[2]; Library stock concentration: 4.6 uM", "value": "-0.102% (inactive)"}, {"measurement": "p53-positive nuclei, normalised", "setting": "[2]; Library stock concentration: 13.7 uM", "value": "0.047% (inactive)"}, {"measurement": "p53-positive nuclei, normalised", "setting": "[2]; Library stock concentration: 41 uM", "value": "0.227% (inactive)"}, {"measurement": "p53-positive nuclei, normalised", "setting": "[2]; Library stock concentration: 123 uM", "value": "-0.098% (inactive)"}, {"measurement": "p53-positive nuclei, normalised", "setting": "[2]; Library stock concentration: 370 uM", "value": "0.164% (inactive)"}, {"measurement": "p53-positive nuclei, normalised", "setting": "[2]; Library stock concentration: 1.111 mM", "value": "0.121% (inactive)"}, {"measurement": "p53-positive nuclei, normalised", "setting": "[2]; [10]", "value": "0.00985% (inactive)"}, {"measurement": "p53-positive nuclei, normalised", "setting": "[2]; Library stock concentration: 3.333 mM", "value": "0.39% (inactive)"}, {"measurement": "p53-positive nuclei, normalised", "setting": "[2]; [11]", "value": "46.6% (active)"}, {"measurement": "p53-positive nuclei, normalised", "setting": "[2]; measured here: p53 positive nuclei at 24 h, Library stock concentration: 500 nM", "value": 0.00877, "unit": "%"}, {"measurement": "p53-positive nuclei, normalised", "setting": "[2]; measured here: p53 positive nuclei at 24 h, Library stock concentration: 1.5 uM", "value": -0.00152, "unit": "%"}, {"measurement": "p53-positive nuclei, normalised", "setting": "[2]; measured here: p53 positive nuclei at 24 h, Library stock concentration: 4.6 uM", "value": 0.0386, "unit": "%"}, {"measurement": "p53-positive nuclei, normalised", "setting": "[2]; measured here: p53 positive nuclei at 24 h, Library stock concentration: 13.7 uM", "value": -0.00721, "unit": "%"}, {"measurement": "p53-positive nuclei, normalised", "setting": "[2]; measured here: p53 positive nuclei at 24 h, Library stock concentration: 41 uM", "value": 0.497, "unit": "%"}, {"measurement": "p53-positive nuclei, normalised", "setting": "[2]; measured here: p53 positive nuclei at 24 h, Library stock concentration: 123 uM", "value": 0.0549, "unit": "%"}, {"measurement": "p53-positive nuclei, normalised", "setting": "[2]; measured here: p53 positive nuclei at 24 h, Library stock concentration: 370 uM", "value": -0.0579, "unit": "%"}, {"measurement": "p53-positive nuclei, normalised", "setting": "[2]; measured here: p53 positive nuclei at 24 h, Library stock concentration: 1.111 mM", "value": 0.00745, "unit": "%"}, {"measurement": "p53-positive nuclei, normalised", "setting": "[2]; [12]", "value": -0.237, "unit": "%"}, {"measurement": "p53-positive nuclei, normalised", "setting": "[2]; measured here: p53 positive nuclei at 24 h, Library stock concentration: 3.333 mM", "value": 0.112, "unit": "%"}, {"measurement": "p53-positive nuclei, normalised", "setting": "[2]; [13]", "value": 76.7, "unit": "%"}]}
{"smiles": "CC/C=C\\C/C=C\\C/C=C\\C/C=C\\C/C=C\\CCCCCC(=O)O", "values": [{"measurement": "nuclei count, normalised", "setting": "[1]; [3]", "value": 100, "unit": "%"}, {"measurement": "nuclei count, normalised", "setting": "[1]; [4]", "value": 102, "unit": "%"}, {"measurement": "p53-positive nuclei, normalised", "setting": "[2]; concentration not given here", "value": "0.209% (inactive)"}, {"measurement": "p53-positive nuclei, normalised", "setting": "[2]; [5]", "value": -0.0279, "unit": "%"}]}
{"smiles": "CC(Oc1ccc2c(c1)OCO2)C(=O)N(Cc1nccn1C)C(C)C", "note": "(stereo not given)", "values": [{"measurement": "nuclei count, normalised", "setting": "[1]; [3]", "value": 101, "unit": "%"}, {"measurement": "nuclei count, normalised", "setting": "[1]; [4]", "value": 109, "unit": "%"}, {"measurement": "p53-positive nuclei, normalised", "setting": "[2]; concentration not given here", "value": "-0.128% (inactive)"}, {"measurement": "p53-positive nuclei, normalised", "setting": "[2]; [5]", "value": 0.148, "unit": "%"}]}
